From PubChem BioAssay AID1159580 (chemical genetic matrix, 2015)
Several values for one entry are separate records, joined by “and”; a condition that tells them apart may be missing. Identical values can stand only once. Out of some 5,500 compounds screened, about 2,000 (36%) were called active. Another 18% or so got no clear call; they are omitted. Cut-off read from the data, not from the text of the source: active = normalized growth mostly below about 0.91 (no sharp cut-off); inconclusive = no clear call, values can overlap the other calls; inactive = mostly above about 0.92. Some of the results follow.

Test: chemical genetic growth profiling, strain panel (AID 1159580);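 note: tested at 20 µM; growth read once vehicle control cultures reached saturation at 30 °C; 1 = growth at the plate median or of vehicle wells; lower values mean less growth of the strain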
Details: S. cerevisiae deletion strains, growth OD

Measured: normalized growth

OCC(O)C(O)C(O)CO (stereo unspecified)
inactive: locus YAL021C, strain ccr4, hits give low values 1.01 | locus YAL026C, strain drs2, hits give low values 1.02 and 1.01 | locus YAL030W, strain snc1, hits give low values 1.03 and 0.992 | locus YBL061C, strain skt5, hits give low values 1.02 and 0.994 | locus YBR009C, strain hhf1, hits give low values 1.02 and 0.989 | locus YBR021W, strain FUR4, hits give low values 1.07 | locus YBR023C, strain chs3, hits give low values 1.03 and 0.999 | locus YBR171W, strain sec66, hits give low values 1.06 and 0.99 | locus YBR229C, strain ROT2, hits give low values 0.964 | locus YBR231C, strain swc5, hits give low values 1.03 and 0.994 | locus YBR279W, strain paf1, hits give low values 1.01 and 0.998 | locus YCL011C, strain gbp2, hits give low values 1.03 and 1.01 | locus YCL016C, strain dcc1, hits give low values 1.03 and 0.99 | locus YCL029C, strain bik1, hits give low values 0.985 | locus YCL061C, strain MRC1, hits give low values 1.03 | locus YCL069W, strain vba3, hits give low values 1.03 and 0.994 | locus YCR088W, strain abp1, hits give low values 1.02 and 0.991 | locus YDL005C, strain med2, hits give low values 1.03 and 0.984 | locus YDL035C, strain GPR1, hits give low values 1.04 | locus YDL040C, strain nat1, hits give low values 1.02 and 1 | locus YDL074C, strain BRE1, hits give low values 1.12 | locus YDL101C, strain DUN1, hits give low values 0.996 | locus YDL134C, strain PPH21, hits give low values 1.01 | locus YDL185W, strain tfp1, hits give low values 0.982 | locus YDL192W, strain arf1, hits give low values 1.02 | locus YDR001C, strain nth1, hits give low values 1.02 | locus YDR069C, strain doa4, hits give low values 1.02 and 0.976 | locus YDR101C, strain arx1, hits give low values 1.05 | locus YDR137W, strain rgp1, hits give low values 1.09 and 0.983 | locus YDR159W, strain sac3, hits give low values 1.03 and 1 | locus YDR162C, strain NBP2, hits give low values 0.971 | locus YDR195W, strain ref2 1.04 and 0.983 | locus YDR297W, strain sur2, hits give low values 1.02 and 1.01 | locus YDR318W, strain mcm21, hits give low values 0.992 | locus YDR334W, strain swr1, hits give low values 1.02 and 1 | locus YDR335W, strain msn5, hits give low values 1.02 and 0.999 | locus YDR388W, hits give low values 0.995 | locus YDR392W, strain spt3, hits give low values 1.02 and 0.998 | locus YDR502C, strain sam2, hits give low values 0.995 | locus YEL003W, strain gim4, hits give low values 1.03 and 1 | locus YEL037C, strain rad23, hits give low values 1.01 and 1 | locus YEL061C, strain CIN8 (second series), hits give low values 1.03 and 0.998 | locus YEL061C, strain CIN8, hits give low values 1.01 | locus YER015W, strain faa2, hits give low values 1.02 and 1 | locus YER016W, strain bim1, hits give low values 1.03 and 0.982 | locus YER110C, hits give low values 0.983 | locus YER111C, strain swi4, hits give low values 1.05 and 0.999 | locus YER155C, strain BEM2 (second series), hits give low values 1.05 and 0.987 | locus YER155C, strain BEM2, hits give low values 1 | locus YER167W, strain BCK2, hits give low values 1.01 | locus YFR010W, strain ubp6, hits give low values 1.02 and 1 | locus YGL078C, strain dbp3, hits give low values 1.01 | locus YGL086W, strain mad1, hits give low values 1.05 | locus YGL167C, strain pmr1, hits give low values 1.04 and 1 | locus YGL173C, strain kem1, hits give low values 1.03 and 0.996 | locus YGL227W, strain vid30, hits give low values 1.02 and 0.98 | locus YGL240W, strain doc1, hits give low values 1.03 and 1.01 | locus YGL248W, strain PDE1, hits give low values 0.999 | locus YGL253W, strain hxk2, hits give low values 1.02 and 1.01 | locus YGR135W, strain pre9, hits give low values 0.984 | locus YGR229C, strain SMI1, hits give low values 1.04 | locus YGR252W, strain gcn5, hits give low values 1.06 | locus YHR013C, strain ard1, hits give low values 1.04 and 0.994 | locus YHR027C, strain rpn1, hits give low values 1.03 and 0.991 | locus YHR030C, strain SLT2, hits give low values 1.03 and 1.02 | locus YHR079C, strain IRE1 (second series), hits give low values 0.994 | locus YHR079C, strain IRE1, hits give low values 1.02 and 1.05 | locus YHR094C, strain hxt1, hits give low values 0.982 | locus YHR129C, strain ARP1, hits give low values 1.02 | locus YHR142W, strain chs7, hits give low values 1.04 and 1.02 | locus YHR200W, strain rpn10, hits give low values 1 | locus YIL066C, strain RNR3, hits give low values 1.02 | locus YIL073C, strain SPO22, hits give low values 1.07 | locus YIL125W, strain kgd1, hits give low values 0.997 | locus YIR030C, strain dcg1, hits give low values 1 | locus YJL092W, strain hpr5, hits give low values 1.03 and 1 | locus YJL095W, strain BCK1 (second series), hits give low values 1.01 and 0.999 | locus YJL095W, strain BCK1, hits give low values 1.04 and 1.03 | locus YJL115W, strain asf1, hits give low values 1.04 and 0.983 | locus YJL129C, strain trk1, hits give low values 1.05 and 0.992 | locus YJL134W, strain LCB3, hits give low values 0.993 | locus YJL154C, strain vps35, hits give low values 1.02 and 0.991 | locus YJL164C, strain tpk1, hits give low values 1.03 and 0.996 | locus YJL166W, strain qcr8, hits give low values 1.03 and 1.01 | locus YJL168C, strain set2, hits give low values 0.998 | locus YJL187C, strain SWE1 (second series), hits give low values 0.995 | locus YJL187C, strain SWE1, hits give low values 1.04 and 0.996 | locus YJR043C, strain POL32, hits give low values 1.05 | locus YJR066W, strain TOR1, hits give low values 0.962 and 0.981 | locus YKL009W, strain mrt4, hits give low values 1.06 | locus YKL068W, hits give low values 0.987 | locus YKL085W, strain MDH1 (second series), hits give low values 1.01 | locus YKL085W, strain MDH1, hits give low values 1.01 | locus YKL160W, strain elf1, hits give low values 1.02 and 0.994 | locus YKL190W, strain CNB1, hits give low values 0.996 | locus YKR001C, strain vps1, hits give low values 1.02 | locus YKR026C, strain gcn3, hits give low values 1.03 and 0.989 | locus YKR091W, strain srl3, hits give low values 1.02 and 0.991 | locus YLL001W, strain dnm1, hits give low values 1.03 and 1 | locus YLL026W, hits give low values 1.03 and 0.991 | locus YLL041C, strain sdh2, hits give low values 1.02 and 0.993 | locus YLR027C, strain aat2, hits give low values 1.03 and 0.975 | locus YLR039C, strain RIC1, hits give low values 1.07 | locus YLR058C, strain SHM2, hits give low values 1 | locus YLR102C, strain apc9, hits give low values 0.992 | locus YLR113W, strain HOG1, hits give low values 1.02 and 1.06 | locus YLR221C, strain rsa3, hits give low values 1.03 and 0.996 | locus YLR258W, strain gsy2, hits give low values 1.01 and 1 | locus YLR262C, strain YPT6 (second series), hits give low values 1.05 and 1.02 | locus YLR262C, strain YPT6, hits give low values 1.02 | locus YLR268W, strain sec22, hits give low values 1.03 | locus YLR320W, strain mms22, hits give low values 1.03 and 1.01 | locus YLR330W, strain CHS5, hits give low values 1.01 | locus YLR342W, strain FKS1 (second series), hits give low values 1.16 | locus YLR342W, strain FKS1, hits give low values 1.03 and 0.995 | locus YLR357W, strain rsc2, hits give low values 1.06 and 0.993 | locus YLR370C, strain arc18, hits give low values 1.02 and 0.986 | locus YLR371W, strain rom2, hits give low values 1 | locus YLR384C, strain iki3, hits give low values 1.03 and 0.966 | locus YLR418C, strain cdc73, hits give low values 1.05 | locus YML016C, strain PPZ1, hits give low values 1 | locus YML032C, strain rad52, hits give low values 0.996 | locus YML120C, strain ndi1, hits give low values 1.03 and 1 | locus YML124C, strain tub3, hits give low values 0.99 | locus YMR058W, strain fet3, hits give low values 1.02 and 1 | locus YMR078C, strain ctf18, hits give low values 0.998 | locus YMR125W, strain sto1, hits give low values 1.02 and 1 | locus YMR129W, hits give low values 1.03 and 0.992 | locus YMR205C, strain PFK2, hits give low values 1.05 and 0.988 | locus YMR223W, strain ubp8, hits give low values 1 | locus YMR231W, strain pep5, hits give low values 1.01 | locus YMR263W, strain SAP30, hits give low values 1.01 | locus YMR307W, strain GAS1, hits give low values 1.2 | locus YNL067W, strain RPL9B, hits give low values 0.991 | locus YNL071W, strain lat1, hits give low values 1.02 and 1.01 | locus YNL128W, strain TEP1, hits give low values 1.02 | locus YNL183C, strain NPR1, hits give low values 0.969 and 0.984 | locus YNL209W, strain ssb2, hits give low values 1.01 and 0.988 | locus YNL233W, strain BNI4, hits give low values 1.02 | locus YNL248C, strain rpa49, hits give low values 1.03 and 1.02 | locus YNL250W, strain rad50, hits give low values 1 | locus YNL271C, strain bni1, hits give low values 1.01 | locus YNL298W, strain CLA4, hits give low values 1.02 | locus YNL307C, strain MCK1, hits give low values 0.997 | locus YNL322C, strain KRE1 (second series), hits give low values 1.03 and 0.99 | locus YNL322C, strain KRE1, hits give low values 1.01 | locus YNR049C, strain mso1, hits give low values 1.02 and 0.994 | locus YNR052C, strain pop2, hits give low values 1.01 | locus YOL012C, strain htz1 0.9 | locus YOL147C, strain pex11, hits give low values 0.994 | locus YOR001W, strain rrp6, hits give low values 1.01 and 0.998 | locus YOR061W, strain CKA2, hits give low values 0.989 | locus YOR069W, strain VPS5, hits give low values 1.01 | locus YOR070C, strain gyp1, hits give low values 1.01 and 0.994 | locus YOR080W, strain dia2, hits give low values 1.03 and 0.985 | locus YOR083W, strain WHI5, hits give low values 1.01 and 0.997 | locus YOR106W, strain vam3, hits give low values 1.05 and 0.998 | locus YOR136W, strain idh2, hits give low values 0.992 | locus YOR144C, strain elg1, hits give low values 0.989 | locus YOR184W, strain ser1, hits give low values 1 | locus YOR231W, strain MKK1, hits give low values 1.03 and 1.05 | locus YOR265W, strain rbl2, hits give low values 1.03 and 0.995 | locus YOR270C, strain vph1, hits give low values 1.09 and 1.04 | locus YOR290C, strain snf2, hits give low values 1.04 and 0.997 | locus YOR316C, strain cot1, hits give low values 0.989 | locus YPL051W, strain arl3, hits give low values 1.02 and 0.975 | locus YPL078C, strain atp4, hits give low values 1.02 and 0.992 | locus YPL106C, strain sse1, hits give low values 1.03 and 0.946 | locus YPL240C, strain hsp82, hits give low values 1.02 and 0.997 | locus YPL241C, strain CIN2, hits give low values 0.997 | locus YPL256C, strain CLN2, hits give low values 0.996 and 1.06 | locus YPR119W, strain clb2, hits give low values 1 | locus YPR141C, strain kar3, hits give low values 0.992 | locus YPR163C, strain tif3, hits give low values 0.995 | locus YPR167C, strain met16, hits give low values 1 | strain wtn01, hits give low values 1.04
